From PubChem
Rows were chosen to be rich in hits. Some 19% of all compounds tested hit in one or more screens of this group.
DT40 TDP1 no CPT – qHTS for Inhibitors of human tyrosyl-DNA phosphodiesterase 1 (TDP1): qHTS in cells in absence of CPT; DT40 Tdp1-/- hTDP1 cells, no CPT, ATP luminescence, 48 h; Potency, µM (titrated, usually from 46.2 µM), without a hit: top-dose activity change, negative = growth inhibition, usual class: inhibitors; 15% of 420,000 active; AID 686978, 2013; further: potency means the concentration at half of the fitted maximal effect; nearly all actives have a fitted effect of over 55% in size
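Camptothecin absent (DMSO only). Human TDP1-complemented DT40 knockout cells, 400 cells/well, 37 °C for minimum 48 hr; ATP measured via CellTiter-Glo, 30 min dark incubation, luminescence.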
HT1080 IDH1KD tx – kills HT-1080 cells with IDH1 knockdown; HT-1080 IDH1 knockdown viability, ATP luminescence, 48 h; Potency, µM (titrated, usually from 46.1 µM), for the others: top-dose activity, negative = toxicity, usual class: cytotoxic; 2% of 360,000 active;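 further: potency means the concentration at half of the fitted maximal effect; 0% = DMSO wells and -100% = cell-free medium wells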
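Knockdown cells (IDH1KD HT-1080) received compounds 2 h after plating at 750 cells/well and were kept 48 h at 37 °C in 5% FBS RPMI. A CellTiter-Glo luminescence read gave % activity for curve fitting.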
IL1B secr inh – blocks inflammasome-driven IL-1 beta release; THP-1 LPS/ATP IL-1B secretion, AlphaLISA, 16 h; hits give low values; activity change, % at 57.5 µM; 4.7% of 360,000 active; in the data active means activity change below about -50%; inconclusive means mostly about -30% to -49%
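THP-1 cells pretreated 1 hr with compounds (up to 57.5 uM final), then stimulated with LPS (250 ng/mL final) plus ATP (1.25 mM final); secreted IL-1B measured by AlphaLISA after 16 hr, decreased signal indicating inhibition.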
TDP1 cell CPT – DT40-hTDP1 cell growth loss with CPT. 12% of 420,000 active. Potency, µM (highest dose often 46.2 µM), for the others: at the top dose activity change, negative = growth inhibition, actives largely listed as inhibitors. chicken DT40 Tdp1-/-;hTDP1 cells + 20 nM CPT, ATP luminescence, 48 h. AID 686979; further: potency means the concentration at half of the fitted maximal effect; nearly all actives have a fitted effect of over 55% in size
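Chicken DT40 Tdp1-/- cells stably complemented with human TDP1 were seeded at 400 cells/well in medium containing 20 nM camptothecin, exposed to pin-transferred compounds, and grown at 37 °C for at least 48 hr. Viability was read as ATP luminescence.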
HT1080NT lethal – kills 2HG-producing HT-1080-NT fibrosarcoma cells; HT-1080-NT fibrosarcoma viability, CellTiter-Glo ATP luminescence, 48 h; Potency, µM (series often up to 46.1 µM), without a hit: top-dose activity, negative = less viability, actives largely listed as cytotoxic; 1.6% of 360,000 active;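 further: NT is the 2HG producing partner of a matched IDH1 knockdown line; potency means the concentration at half of the fitted maximal effect; 0% = DMSO-treated cells and -100% = media-only wells without cells; nearly all actives have a fitted effect of over 55% in size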
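Luminescent CellTiter-Glo readout after 48 hours of compound exposure at 37 degrees C defined viability of HT-1080-NT cells. Activity was normalized to DMSO wells and cell-free media wells; concentration-response curves were fitted and assigned curve classes.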
* marks the source's active call; other numbers are inactive results; [ ] = another dose, or the depositor's remark. Unless noted, the call rests on the fitted dose curve; in most records, active means well fitted curve in the direction sought with a large enough effect; inconclusive means small, poorly fitted or top-dose-only effect, or another doubt; inactive means no such curve, though single readings can be large; an effect the other way counts as inactive or inconclusive. Unless noted, on the % scale 0 is the no-effect control and ±100 the full control effect.

OC(COc1ccc(Cl)cc1)CN1C2=NCCCN2c2ccccc21 (stereo not drawn) was read as DT40 TDP1 no CPT 21µM*, HT1080 IDH1KD tx inconclusive, IL1B secr inh -17, TDP1 cell CPT 21µM* and HT1080NT lethal inconclusive.
CC(NC(=O)c1ccc2c(c1)CCN2S(=O)(=O)c1ccc(Cl)cc1)c1ccccc1 (stereo not drawn) was read as DT40 TDP1 no CPT inconclusive and TDP1 cell CPT 12µM*.
C/C(=N\NC(=S)Nc1ccccc1C)C1Cc2ccccc2C(=O)O1 (stereo not drawn) was read as DT40 TDP1 no CPT 6.5µM*, HT1080 IDH1KD tx -20%, IL1B secr inh 1, TDP1 cell CPT inconclusive and HT1080NT lethal -10%.
`CC(=O)c1ccc(N2CCN(C(=O)c3ccc(NC(=O)C4CCCO4)cc3)CC2)cc1` (stereo not drawn) gave DT40 TDP1 no CPT inconclusive, HT1080 IDH1KD tx 2%, IL1B secr inh 8, TDP1 cell CPT -20% and HT1080NT lethal 6%.
Screening S=c1[nH]nc(-c2ccc(Br)o2)n1Cc1ccccc1 returned DT40 TDP1 no CPT 21µM*, HT1080 IDH1KD tx inconclusive, IL1B secr inh -7, TDP1 cell CPT inconclusive and HT1080NT lethal -1%.
`O=C(CS(=O)(=O)c1ccccc1)Nc1nccs1` gave DT40 TDP1 no CPT -8%, HT1080 IDH1KD tx 6%, IL1B secr inh 12, TDP1 cell CPT -1% and HT1080NT lethal 3%.
Screening Cc1cc(NC2CCCCC2)nc2ccccc12 returned DT40 TDP1 no CPT 16µM*, HT1080 IDH1KD tx -5%, IL1B secr inh -91*, TDP1 cell CPT inconclusive and HT1080NT lethal -2%.
Screening O=c1[nH][nH]c(C(F)(F)F)c1C=NCc1cccc(Cl)c1 returned DT40 TDP1 no CPT 4%, HT1080 IDH1KD tx 5%, IL1B secr inh 10, TDP1 cell CPT 1% and HT1080NT lethal 11%.
For Cc1ccsc1CN(C)C(=O)c1ccc(Oc2ccccc2)cc1 the results were DT40 TDP1 no CPT -30%, HT1080 IDH1KD tx -2%, IL1B secr inh -3, TDP1 cell CPT -16% and HT1080NT lethal -4%.
CN1CCN(CC(=O)Nc2cc(S(=O)(=O)N3CCOCC3)ccc2Cl)CC1 was read as DT40 TDP1 no CPT 1%, HT1080 IDH1KD tx -2%, IL1B secr inh -1, TDP1 cell CPT -21% and HT1080NT lethal -5%.
Screening CC(=O)N1CCC2(CC1)OC(=O)C(C)=C2C(=O)Nc1ccccc1C(F)(F)F returned DT40 TDP1 no CPT -4% and TDP1 cell CPT -1%.
Screening Cc1ccc(C(C)(C)C)cc1S(=O)(=O)Nc1cccc(S(=O)(=O)NC2=NCCC2)c1 returned DT40 TDP1 no CPT inconclusive, HT1080 IDH1KD tx -14%, IL1B secr inh 111, TDP1 cell CPT -3% and HT1080NT lethal -1%.
Screening Cc1ccc(S(=O)(=O)CCC(=O)NC2CCCCC2)cc1 returned DT40 TDP1 no CPT 15µM*, HT1080 IDH1KD tx 4%, IL1B secr inh 13, TDP1 cell CPT 18µM* and HT1080NT lethal 11%.
Screening COc1cc(C(=O)Nc2ccc(-c3nc4cc(C)ccc4o3)c(O)c2)cc(OC)c1OC returned DT40 TDP1 no CPT 8.2µM*, HT1080 IDH1KD tx -25%[9.24 µM], TDP1 cell CPT 12µM* and HT1080NT lethal -2%.
COc1ccc(-c2nnc(-c3ccccc3O)o2)cc1 was read as DT40 TDP1 no CPT 10µM*, HT1080 IDH1KD tx -9%, IL1B secr inh 23, TDP1 cell CPT inconclusive and HT1080NT lethal inconclusive.
FC(F)(F)c1nc(N2CCCC2)ncc1-c1nnnn1-c1ccccc1 was read as DT40 TDP1 no CPT 23µM*, HT1080 IDH1KD tx -29%, IL1B secr inh -19, TDP1 cell CPT 16µM* and HT1080NT lethal 29%.
`COc1ccc(C2CC(=O)c3sc(NC(C)=O)nc3C2)cc1` (stereo not drawn) gave DT40 TDP1 no CPT inconclusive, HT1080 IDH1KD tx 2%, IL1B secr inh inconclusive, TDP1 cell CPT -18% and HT1080NT lethal 7%.
